# Rows were chosen to be rich in hits. Some 1.3% of all compounds tested hit in one or more screens of this group.
# PINK1 expr mod = A Quantitative High throughput Screen to Identify Chemical Modulators of PINK1 Expression; PINK1 immunofluorescence, high-content cytometry, 24 h; Potency, µM (highest dose often 76.6 µM), for the others: top-dose activation (PINK1 increase), usual class: activators; 0.2% of 410,000 active; AID 624263, 2012; active means well fitted activation curve with a large enough effect; inconclusive means small, poorly fitted or top-dose-only effect; cell line not stated here; further: potency means the concentration at half of the fitted maximal effect; % of control where 0% means no effect; nearly all actives have a fitted effect of over 65% in size
#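 Fluorescence from anti-PINK1 antibody, together with nuclear and cell stains, was scanned on a laser-scanning cytometer. Before staining, stable-line cells were incubated 24 hours with compounds at 5 concentrations; primary antibody 12 h at 10 degrees C.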
# PTHR1 agonist = qHTS for PTHR1 Agonists: Primary Screen; Parathyroid hormone/parathyroid hormone-related peptide receptor (Homo sapiens), Q03431; HEK293 GP2 PTHR1 cells, GloSensor cAMP luminescence, 1 h; Potency, µM (titrated, usually from 115 µM), without a hit: at the top dose activation, usual class: activators; 0.075% of 410,000 active; AID 743266, 2014; further: potency means the concentration at half of the fitted maximal effect; nearly all actives have a fitted effect of over 55% in size
#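 HEK-293-derived GP2 cells expressing PTHR1 and a GloSensor cAMP reporter, 3,000/well, plated overnight, given luciferin plus IBMX (each 0.5 mM as added) for 1 h at 37 °C, then compound for 1 h at 37 °C. Luminescence was read after 15 min at room temperature.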
# ERG Ets-DNA blk = qHTS for Small Molecule Inhibitors of the ERG Ets/DNA interaction; Transcriptional regulator ERG (Homo sapiens), P11308; Potency, µM (series often up to 76.9 µM), inactives show at the top dose FP activity, negative = inhibition, actives largely listed as inhibitors; 0.028% of 370,000 active; fluorescence polarization, His-ERG Ets domain / labelled DNA; AID 624246, 2012; active means well fitted inhibition curve with a large enough effect in the polarisation, with a control signal flat; inconclusive means small, poorly fitted or top-dose-only effect, or effect the other way, or a change in a side signal; inactive means no such curve, though single readings can be large or run the other way; the % refers to the polarisation;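 further: polarization taken with two DNA probes labelled with fluorescein and Texas red; potency means the concentration at half of the fitted maximal effect; % of control where 0% means no effect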
# Target sequence (P11308 whole entry, looked up, the tested form may be a part): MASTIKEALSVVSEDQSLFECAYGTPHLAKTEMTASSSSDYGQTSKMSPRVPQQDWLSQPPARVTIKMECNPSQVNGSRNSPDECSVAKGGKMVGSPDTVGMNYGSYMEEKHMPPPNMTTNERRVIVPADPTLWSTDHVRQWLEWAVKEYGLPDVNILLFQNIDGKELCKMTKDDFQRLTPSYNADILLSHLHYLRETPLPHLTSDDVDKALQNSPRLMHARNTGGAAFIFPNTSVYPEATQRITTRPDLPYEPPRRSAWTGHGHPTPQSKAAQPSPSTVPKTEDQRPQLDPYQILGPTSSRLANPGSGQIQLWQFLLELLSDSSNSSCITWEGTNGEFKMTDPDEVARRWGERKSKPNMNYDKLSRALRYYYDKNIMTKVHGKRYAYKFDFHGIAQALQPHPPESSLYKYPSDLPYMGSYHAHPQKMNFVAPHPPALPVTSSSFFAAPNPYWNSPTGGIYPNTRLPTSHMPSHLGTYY
#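 His-tagged ERG Ets domain (1 uM in the protein solution; 300mM KCl, 50mM Tris-HCl, 1mM EDTA, 1mM DTT, pH 7.5) received compound, then a probe mix of 5 nM fluorescein-DNA and 100nM Texas-615-DNA. Fluorescence polarization was read for both dyes.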
# ALOX12 inh = Primary qHTS assay for inhibitors of human arachidonate 12S-lipoxygenase (ALOX12): Round 2 | purified 12hLO, xylenol orange hydroperoxide absorbance | Potency, µM (series often up to 108 µM), inactives show at the top dose activity change, negative = inhibition, actives largely listed as inhibitors | 1.1% of 580,000 active | Polyunsaturated fatty acid lipoxygenase ALOX12 (Homo sapiens), P18054 | AID 1671190, 2021; further: potency means the concentration at half of the fitted maximal effect; on the % scale 0 is the no-effect control and ±100 the full control effect
#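 Hydroperoxide product was detected by ferrous iron/xylenol orange as the 573 to 405 nm absorbance ratio. Arachidonic acid at 40 uM (final) was turned over for 30 min at room temperature by 150 nM human 12hLO, pH 7.0 Hepes buffer, after 15 min compound preincubation.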
# miR-21 reporter = qHTS Assay for Modulators of miRNAs and/orActivators of miR-21 | HeLa miR-21 FLuc reporter, luciferase, 48 h | Potency, µM (highest dose often 38.3 µM), inactives show at the top dose activity change, positive = activation, usual class: activators | 340,000 tested, under 10 active;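 further: % of control where 0% means no effect; miR-21 action dims this reporter so a rising signal means less miR-21 action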
#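 Using DMEM plus 10% FBS, HeLa miR-21-FLuc cells are incubated with test compounds (final up to about 40uM) for 48 hours; firefly luciferase signal is then imaged following reagent-mediated lysis.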
# Giardia killer = Small Molecules that selectively kill Giardia lamblia: qHTS; AID 540267, 2011; activity change, % at 7.66 µM, hits read low; 0.15% of 340,000 active; Giardia lamblia trophozoite viability; in the data active means activity change below about -80%; inconclusive means between about -30% and that limit;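 further: parasites exposed to compound for two days anaerobically before the ATP read; on the % scale 0 is the no-effect control and ±100 the full control effect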
#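 Giardia trophozoites, 100 cells per well, were exposed to compounds for 48 hrs at 37 deg C under anaerobic conditions; viability was then read as ATP content by bioluminescence after 15-30 min at room temperature.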
# * = called active by the depositor; i = inactive; ? = inconclusive; / = not tested or not shown; ! = not active in a repeat; [ ] = another dose, or the depositor's remark. Unless noted, the call rests on the fitted dose curve; in most records, active means well fitted curve in the direction sought with a large enough effect; inconclusive means small, poorly fitted or top-dose-only effect, or another doubt; inactive means no such curve, though single readings can be large; an effect the other way counts as inactive or inconclusive.
SMILES,PINK1 expr mod,PTHR1 agonist,ERG Ets-DNA blk,ALOX12 inh,miR-21 reporter,Giardia killer
Cc1ccc(S(=O)(=O)N[C@H](C(=O)N2CCC(C(=O)N[C@H](C(=O)O)c3ccccc3)CC2)C(C)C)cc1,1%,-24%,3%,-18%,0%,3
COc1cccc(NC(=S)N/N=C2\CC3CCC2(C)C3(C)C)c1 (stereo not given),11%,-3%,3%,35µM*,-52%,3
COc1ccc(-c2nc3ccccc3c(=O)n2O)cc1,1%,50µM*,-3%,28%,-10%,-17
COc1cc(CN2CCNC(=O)C2CC(=O)NCCC2=CCCCC2)cc(OC)c1 (stereo not given),-2%,22%,5%,-17%,?,2
COc1ccc(-c2nc3cnc(Nc4cccc(OC)c4)nc3n(C[C@H]3CCCO3)c2=O)cc1,25µM*,/,/,?,/,/
CCCCc1ccc(NC(=S)NCc2cccc(OC)c2)cc1,?,-77%,2%,?,-3%,-1
Cc1ccc(O)c(CNc2ccccn2)c1,1%,i,3%,-15%,-38%,11
CN(C)Cc1ccccc1CCc1ccccc1,2%,i,-9%,1%,/,3
NC(N)=Nc1nc(-c2ccccc2)c2cc(F)ccc2n1,-1%,i,10%,-14%,19%,2
Cc1ccccc1-c1nccc(-n2ccnc2)n1,0%,/,/,7.9µM*,/,/
CCOC(=O)c1cc(NC(=O)c2cccc(-c3cc4ccccc4oc3=O)c2)ccc1N1CCOCC1,/,/,/,8.9µM*,/,/
Cc1cc(C)nc(NC(=O)c2csnn2)c1,1%,i,-17%,-27%,-3%,-2
CN(CCC#N)C(=O)COC(=O)c1c2c(nc3ccccc13)/C(=C\c1ccco1)CC2,7%,-9%,18%,-28%,/,-3
CCNC(=S)N/N=C(\C)c1ccc2ccccc2c1OC(F)F,3%,-13%,0%,40µM*,2%,4
CCCCC(=O)Nc1ccc2nc(N3CCN(CC)CC3)cc(C)c2c1,/,/,/,-58%,/,/
CCCCc1oc2ccc(NS(C)(=O)=O)cc2c1C(=O)c1ccc(OCCCN(CCCC)CCCC)cc1,/,/,/,40µM*!,/,/
CN(C)CC(=O)N1CC(=O)N2[C@H](CO)[C@@H](c3ccc(Br)cc3)[C@H]2C1,/,/,/,-19%,/,/
Cc1cccc(NS(=O)(=O)c2ccc3c(c2)CCCN3C(=O)C2CCC2)c1C,0%,-24%,-1%,-45%,-4%,/
Cc1cccc(OCC2(CNCc3c(C)noc3C)C[C@@H](O)[C@@H](O)C2)n1 (stereo not given in full),/,/,/,32µM*,/,/
COC(=O)Cc1cc(=O)n2[nH]cnc2n1,-1%,-11%[57.5 µM],-11%,6.3µM*,3%,-14
COc1cc(C2CC(=O)N3CN(c4cccc(Cl)c4)CSC3=C2C#N)ccc1O (stereo not given),/,/,/,18µM*,/,/
O=C(COc1ccccc1Br)N1CCN(C(=O)c2cccs2)CC1,1%,i,/,11%,/,-4
c1ccc(-c2cc(-c3ccccc3)[o+]c(-c3ccccc3)c2)cc1,/,/,/,16µM*,/,/
CCOC(=O)c1cnn(-c2ccc(OC)cc2)c1C1CCN(C(=O)OC(C)(C)C)CC1,1%,-94%,11%,14µM*,27%,/
CCc1cccc(OCCCCN(CC)CC)c1,0%,i,-1%,1.1µM*,-4%,-12
CCOC(=O)c1c(NC(=O)CN(C)C)sc(C(=O)N(CC)CC)c1C,0%,i,4%,0%,-2%,-17
Cc1ccc(-c2cc(C(=O)O)c3ccccc3n2)o1,/,/,/,11µM*,/,/

# Compound activity: PubChem BioAssay, National Center for Advancing Translational Sciences (NCATS)
